Laboratory results taken from PubChem BioAssay (NCI).
Compounds without any hit were thinned out: in the full panel of roughly 83,000, 20% have a hit.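 For each line, cells grew in 96-well plates with the test compound present at a single concentration for 48 hours.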

Legend:
Assay in all cases: NCI-60 one-dose screen, 48 h (100 = growth as untreated, 0 = no growth, -100 = all killed)
Conditions in all cases: 10 µM unless noted; active = growth percent below 10; inactive = the rest
NCI-H23 lung = tested on: NCI-H23 lung
NCI-H226 lung = tested on: NCI-H226 lung
NCI-H322M lung = tested on: NCI-H322M lung
HOP-62 NSCLC = tested on: HOP-62 NSCLC
NCI-H460 lung = tested on: NCI-H460 lung
HOP-92 NSCLC = tested on: HOP-92 NSCLC
NCI-H522 lung = tested on: NCI-H522 lung
A549/ATCC NSCLC = tested on: A549/ATCC NSCLC
786-0 renal = tested on: 786-0 renal
COLO 205 colon = tested on: COLO 205 colon
DU-145 prostate = tested on: DU-145 prostate
K-562 leukemia = tested on: K-562 leukemia
MALME-3M melanoma = tested on: MALME-3M melanoma
MDA-MB-231 breast = tested on: MDA-MB-231 breast
RXF 393 renal = tested on: RXF 393 renal
SF-268 CNS = tested on: SF-268 CNS
SF-295 CNS = tested on: SF-295 CNS
SF-539 CNS = tested on: SF-539 CNS
UACC-257 melanoma = tested on: UACC-257 melanoma
M14 melanoma = tested on: M14 melanoma

Measured: growth

Cc1ccc(NC(=O)c2ccccc2Cl)cc1
inactive: NCI-H23 lung 102% | NCI-H226 lung 108% | NCI-H322M lung 113% | HOP-62 NSCLC 113% | NCI-H460 lung 101% | HOP-92 NSCLC 75.5% | NCI-H522 lung 98.6% | A549/ATCC NSCLC 106% | 786-0 renal 105% | COLO 205 colon 120% | DU-145 prostate 112% | K-562 leukemia 99.6% | MALME-3M melanoma 123% | MDA-MB-231 breast 118% | RXF 393 renal 108% | SF-268 CNS 109% | SF-295 CNS 108% | SF-539 CNS 107% | UACC-257 melanoma 131% | M14 melanoma 114%

CC1CN(CCO)CC(C)O1 (stereo not given)
inactive: NCI-H23 lung 106% | NCI-H226 lung 95.2% | NCI-H322M lung 102% | HOP-62 NSCLC 99.3% | NCI-H460 lung 110% | HOP-92 NSCLC 103% | NCI-H522 lung 108% | A549/ATCC NSCLC 100% | 786-0 renal 104% | COLO 205 colon 117% | DU-145 prostate 107% | K-562 leukemia 98.9% | MALME-3M melanoma 99.7% | MDA-MB-231 breast 101% | RXF 393 renal 132% | SF-268 CNS 99.7% | SF-295 CNS 104% | SF-539 CNS 98.4% | UACC-257 melanoma 105% | M14 melanoma 108%

CC1(C)OC(=O)CC1=O
inactive: NCI-H23 lung 98.6% | NCI-H226 lung 76.1% | NCI-H322M lung 108% | HOP-62 NSCLC 97.9% | NCI-H460 lung 104% | HOP-92 NSCLC 81.2% | NCI-H522 lung 86.4% | A549/ATCC NSCLC 69% | 786-0 renal 98.4% | COLO 205 colon 99.6% | DU-145 prostate 109% | K-562 leukemia 92.2% | MALME-3M melanoma 105% | MDA-MB-231 breast 104% | RXF 393 renal 103% | SF-268 CNS 103% | SF-295 CNS 106% | SF-539 CNS 102% | UACC-257 melanoma 89.4% | M14 melanoma 93.9%

COC1CC(OC(=O)c2ccc([N+](=O)[O-])cc2)C(COC(=O)c2ccc([N+](=O)[O-])cc2)O1 (stereo not given)
inactive: NCI-H23 lung 105% | NCI-H226 lung 88.9% | NCI-H322M lung 113% | HOP-62 NSCLC 118% | NCI-H460 lung 105% | HOP-92 NSCLC 82.8% | NCI-H522 lung 118% | A549/ATCC NSCLC 103% | 786-0 renal 105% | COLO 205 colon 112% | DU-145 prostate 119% | K-562 leukemia 107% | MALME-3M melanoma 140% | MDA-MB-231 breast 105% | RXF 393 renal 103% | SF-268 CNS 112% | SF-295 CNS 94.5% | SF-539 CNS 105% | UACC-257 melanoma 91.9% | M14 melanoma 110%

C/C(Cc1ccccc1)=N\O
inactive: NCI-H23 lung 109% | NCI-H226 lung 112% | NCI-H322M lung 110% | HOP-62 NSCLC 118% | NCI-H460 lung 107% | HOP-92 NSCLC 84% | NCI-H522 lung 106% | A549/ATCC NSCLC 103% | 786-0 renal 102% | COLO 205 colon 116% | DU-145 prostate 109% | K-562 leukemia 88.6% | MALME-3M melanoma 110% | MDA-MB-231 breast 113% | RXF 393 renal 112% | SF-268 CNS 101% | SF-295 CNS 117% | SF-539 CNS 108% | UACC-257 melanoma 107% | M14 melanoma 105%

CN(C(=S)S(=O)(=O)C12CC3CC(CC(C3)C1)C2)c1ccccc1
inactive: NCI-H23 lung 97.5% | NCI-H226 lung 93.3% | NCI-H322M lung 114% | HOP-62 NSCLC 116% | NCI-H460 lung 110% | HOP-92 NSCLC 71.2% | NCI-H522 lung 46.1% | A549/ATCC NSCLC 95.1% | 786-0 renal 89.8% | COLO 205 colon 88.5% | DU-145 prostate 95.3% | K-562 leukemia 72% | MALME-3M melanoma 108% | MDA-MB-231 breast 88.9% | RXF 393 renal 111% | SF-268 CNS 94.5% | SF-295 CNS 105% | SF-539 CNS 97.6% | UACC-257 melanoma 87.3% | M14 melanoma 107%

O=C(O)c1c[nH]c2ccccc2c1=O
inactive: NCI-H23 lung 96.5% | NCI-H226 lung 105% | NCI-H322M lung 94% | HOP-62 NSCLC 94.9% | NCI-H460 lung 105% | HOP-92 NSCLC 87% | NCI-H522 lung 93.1% | A549/ATCC NSCLC 104% | 786-0 renal 97.8% | COLO 205 colon 95.3% | DU-145 prostate 98.6% | K-562 leukemia 93.1% | MALME-3M melanoma 91.9% | MDA-MB-231 breast 98.1% | RXF 393 renal 116% | SF-268 CNS 102% | SF-295 CNS 104% | SF-539 CNS 93.9% | UACC-257 melanoma 112% | M14 melanoma 101%

CCC(=O)Oc1c(C)cc(O)c2ccccc12
inactive: NCI-H23 lung 83.5% | NCI-H226 lung 86.8% | NCI-H322M lung 87.4% | HOP-62 NSCLC 79.5% | NCI-H460 lung 95.6% | HOP-92 NSCLC 79.5% | NCI-H522 lung 84.5% | A549/ATCC NSCLC 93.4% | 786-0 renal 84.7% | COLO 205 colon 110% | DU-145 prostate 107% | K-562 leukemia 73.4% | MALME-3M melanoma 113% | MDA-MB-231 breast 88.6% | RXF 393 renal 92.4% | SF-268 CNS 90.9% | SF-295 CNS 83.4% | SF-539 CNS 91.6% | UACC-257 melanoma 94.4% | M14 melanoma 95.2%
